EPAC2 ag: agonists of human EPAC2 (RAPGEF4); 0.079% of 360,000 active; AID 720711; Potency, µM (titrated, usually from 154 µM), usual class: activators; EPAC2 activation, biochemical qHTS; response scale: 100% = 6.5 mM cAMP response; further: nearly all actives have a fitted effect of over 50% in size
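Setup: EPAC2 100 nM, labeled Rap1B complex 250 nM, free GDP 50 uM. Compound titrations pinned in, brief spin, 5 min room temperature incubation. Kinetic fluorescence read over 30 min, normalized to 6.5 mM cAMP.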
EPAC1 antagonist: EPAC1 (human) antagonism. O95398. EPAC1 GEF assay, Rap1b-BODIPY-GDP exchange fluorescence. Potency, µM (highest dose often 115 µM), actives largely listed as inhibitors. 0.14% of 360,000 active. AID 720709; further: nearly all actives have a fitted effect of over 50% in size
Target sequence (O95398 whole entry, looked up): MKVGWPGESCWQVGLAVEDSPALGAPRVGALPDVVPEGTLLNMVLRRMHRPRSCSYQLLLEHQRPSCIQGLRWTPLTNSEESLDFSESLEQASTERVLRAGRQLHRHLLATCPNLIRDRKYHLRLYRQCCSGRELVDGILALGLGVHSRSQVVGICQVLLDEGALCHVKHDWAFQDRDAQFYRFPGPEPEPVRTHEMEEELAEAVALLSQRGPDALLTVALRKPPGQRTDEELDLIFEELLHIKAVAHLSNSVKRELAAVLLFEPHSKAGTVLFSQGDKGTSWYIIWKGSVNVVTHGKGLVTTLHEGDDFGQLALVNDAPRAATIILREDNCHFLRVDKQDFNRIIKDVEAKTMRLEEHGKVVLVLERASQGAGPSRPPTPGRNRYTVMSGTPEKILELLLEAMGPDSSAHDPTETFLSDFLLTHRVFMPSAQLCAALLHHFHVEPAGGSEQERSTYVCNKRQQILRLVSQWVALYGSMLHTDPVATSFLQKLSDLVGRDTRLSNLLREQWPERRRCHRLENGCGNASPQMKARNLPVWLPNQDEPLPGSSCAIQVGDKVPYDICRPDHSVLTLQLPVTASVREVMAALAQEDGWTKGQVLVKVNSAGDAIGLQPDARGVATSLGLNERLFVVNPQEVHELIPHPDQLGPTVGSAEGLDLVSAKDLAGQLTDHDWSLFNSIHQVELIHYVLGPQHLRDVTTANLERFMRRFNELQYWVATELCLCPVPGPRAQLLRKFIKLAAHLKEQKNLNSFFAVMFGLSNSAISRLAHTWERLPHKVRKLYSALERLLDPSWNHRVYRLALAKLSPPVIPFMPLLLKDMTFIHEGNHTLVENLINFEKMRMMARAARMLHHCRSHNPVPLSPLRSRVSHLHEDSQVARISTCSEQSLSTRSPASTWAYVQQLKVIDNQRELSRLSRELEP
EPAC2 antagonist: blocks human EPAC2 exchange factor | Q8WZA2 | Potency, µM (series often up to 114 µM), most hits filed as inhibitors | 0.18% of 360,000 active | EPAC2 GEF exchange of Rap1B-BODIPY-GDP, fluorescence | AID 720708; further: nearly all actives have a fitted effect of over 45% in size
EPAC1 ag: agonists of human EPAC1; EPAC1 agonist qHTS, biochemical assay; response scale: 100% = response to 6.5 mM cAMP; Potency, µM (titrated, usually from 154 µM), actives largely listed as activators; 0.073% of 360,000 active; AID 720707; further: nearly all actives have a fitted effect of over 60% in size
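EPAC1 100 nM, Rap1B–BODIPY-GDP 250 nM, unlabeled GDP 50 uM; compound titration; 5 min RT; kinetic read ex480/em540 at 5-min intervals ×30 min; data normalized to 6.5 mM cAMP agonist control.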
Hits are given with their value; - = inactive; ? = inconclusive. An excerpt weighted towards active compounds, which were near 0.39% of everything screened. The call rests on the fitted dose curve; in most records, active means well fitted curve in the direction sought with a large enough effect; inconclusive means small, poorly fitted or top-dose-only effect, or another doubt; inactive means no such curve, though single readings can be large; an effect the other way counts as inactive or inconclusive.

SMILES	EPAC2 ag	EPAC1 antagonist	EPAC2 antagonist	EPAC1 ag
CCOc1ccc(Oc2ccccc2NC(=O)CN2C(=O)NC3(CCCC3)C2=O)cc1	-	-	-	28µM
CCOC(=O)C1=C(C)N=c2sc(=Cc3cc(Cl)c(OCC(=O)O)c(Cl)c3)c(=O)n2C1c1cccc(OC)c1 (centres undefined)	-	?	25.1µM	-
CCCc1cc(=O)[nH]c(SCC(=O)c2c(N)n(C3CC3)c(=O)[nH]c2=O)n1	-	-	-	-
CSC1=NSC2=NC(=O)/C(=C\c3cccs3)C(=N)N12	-	-	-	-
Cc1cccc(NC(=O)CSCC(=O)N(C)CCOc2ccc(Cl)cc2)c1	-	-	-	50.1µM
CCc1nc2c(OCCc3cccc(OC)c3)cccn2c1N(C=O)Cc1ccccc1	-	-	-	-
CC(C)C(C(=O)O)N1C(=O)/C(=C/C=C/c2ccco2)SC1=S (centres undefined)	-	56.2µM	-	-
Cc1cccc(CN2CCC(n3nccc3NC(=O)CCCc3ccccc3)CC2)c1	-	-	-	-
COc1ccc(C2OC(CCc3ccccc3)CC3=C2C(=O)OC(C)(C)O3)cc1 (centres undefined)	-	-	-	-
COc1ccccc1C=C1SC(=S)NC1=O	-	?	-	-
CC1=CC(C)(C)N(C(=O)c2ccc(F)cc2)c2cc3c(cc21)OCO3	-	-	50µM	-
CC(=O)Nc1cc(-c2cccc(NS(C)(=O)=O)c2)cn2c(-c3ccc(F)c(Cl)c3)cnc12	-	-	-	-
COc1cc(/C=C2\C(=O)N(c3ccccc3)N=C2C)ccc1Oc1ccc([N+](=O)[O-])cc1[N+](=O)[O-]	-	-	-	-
C/C(CC(=O)Nc1ccc2ccccc2c1)=N\NC(=O)c1cnccn1	-	-	-	40µM
CCOC(=O)N(C)c1c(CC)nc2c(OCc3ccccc3C)cccn12	-	-	-	-
CCCCOCCCNC(=O)C[C@@H]1C[C@@]2(C(=O)OC)CCCCC=C2N(Cc2ccco2)C1=O	-	-	-	-
S=c1[nH]nc(-c2cc(-c3ccccc3)n[nH]2)n1/N=C/c1cccc(Cl)c1	-	50µM	-	89µM
CCCCCCOC(=O)C(C#N)c1nc2ccccc2nc1N1CCCCC1 (centres undefined)	-	-	-	112µM
COc1ccc(-c2cc3ccccc3c(=O)o2)cc1	-	-	-	-
S=c1[nH]nc(-c2cc(-c3ccccc3)n[nH]2)n1/N=C/c1ccc(Cl)c(Cl)c1	-	56µM	?	63µM
Cc1cc(/C=C2\SC(=S)N(Cc3ccco3)C2=O)c(C)n1-c1cccnc1	100µM	-	-	-
CC1=NN(c2ccccc2)C(=O)/C1=C\c1ccc(Oc2ccc([N+](=O)[O-])cc2[N+](=O)[O-])cc1	-	79.4µM	-	-
Cc1ccc2nc(SCC(=O)c3c(N)n(C4CC4)c(=O)[nH]c3=O)[nH]c2c1	-	-	71µM	-
Fc1cccc(Cl)c1C1Nc2cccc3cccc(c23)N1	-	-	?	-
c1ccc2c(c1)oc1c(-c3ccc4nccn4c3)cccc12	-	-	10µM	-
SMILES	EPAC2 ag	EPAC1 antagonist	EPAC2 antagonist	EPAC1 ag
O=C(COc1ccccc1[N+](=O)[O-])Nc1cccc(C(=O)Nc2ccccc2C(=O)O)c1	-	70.8µM	-	-
CC(=O)NC(c1ccccc1)c1cc(Cl)c2cccnc2c1O (centres undefined)	-	-	40µM	-
CCOC(=O)c1ccccc1-c1csc(NS(=O)(=O)c2ccc(Cl)cc2)n1	-	79µM	-	-
O=C(NCc1ccco1)c1cccc2c1C(=O)c1ccc(N3CCCC3)cc1S2(=O)=O	56.2µM	-	-	89.1µM
CCOC(=O)C1=CCC(c2ccccc2C)N(S(=O)(=O)c2ccc(C)cc2)C1 (centres undefined)	-	-	-	-
CN=c1scc(C)n1/N=C/c1ccc(O)c(O)c1O	-	50.1µM	-	-
O=C(NCCOc1ccc(F)cc1)c1ccccc1SCc1ccccc1	-	-	50µM	-
CCCCCCCCN1C(=O)[C@H](CC(=O)NCc2ccc(C)o2)C[C@@]2(C(=O)OCC)CCC=C12	-	-	-	-
COC(=O)c1[nH]c2cc(C)ccc2c1NC(=O)CN1CCCc2ccccc21	7.9µM	-	-	-
Cc1c2ccccc2nc2c(F)c(NCCO)c(F)c(F)c12	-	28µM	-	-
CC(C)N=c1scc(-c2ccco2)n1/N=C/c1ccc(O)c(O)c1	?	?	-	-
O=C1c2ccccc2C(O)N1Cc1ccco1 (centres undefined)	-	-	-	-
O=c1c2ccccc2sn1-c1ccc(Cl)cc1Cl	-	-	11.2µM	-
Cc1cc(C)n(CCOc2ccc(Br)cc2)n1	-	-	35µM	-
Oc1ccc(Br)cc1/C=N/n1c(-c2ccccc2)n[nH]c1=S	-	-	-	-
CCC(C)n1c(=N)c(C#N)cc2c(=O)n3ccccc3nc21 (centres undefined)	56.2µM	-	-	-
CCc1ccccc1NC(=O)c1cccc(NC(=O)/C=C/c2ccco2)c1	-	-	-	-
COc1ccc(-c2[nH]c(-c3ccc(SC)cc3)nc2SCC(=O)Nc2nccs2)cc1	-	70.8µM	-	-
CCCC(=O)NC(c1ccc(C(C)C)cc1)c1ccc2cccnc2c1O (centres undefined)	-	-	-	-
COc1ccc(OC)c(/C=C/c2nc3ccccc3[nH]c2=O)c1	?	-	-	89.1µM
C=CCN=c1scc(-c2ccco2)n1/N=C/c1ccc(O)c(O)c1O	-	56.2µM	-	-
Cc1cc(NC(=O)C(C)SCC(=O)O)no1 (centres undefined)	-	-	-	-
O=C(Cn1ccc(=O)[nH]c1=O)NCCO	-	-	-	-
CC1CC1c1ccc(/C=C(\C#N)C(=O)Nc2ccc(Cl)cc2)o1 (centres undefined)	-	-	-	100µM
N=C1/C(=C\c2coc3ccccc3c2=O)C(=O)N=C2SC=CN12	112µM	-	-	89.1µM
SMILES	EPAC2 ag	EPAC1 antagonist	EPAC2 antagonist	EPAC1 ag
O=C(C(=O)N1CCC(Cc2ccccc2)CC1)c1ccccc1	-	-	?	-
COc1cccc(-c2cnc(C(O)c3ccc(C(C)(C)C)cc3)[nH]2)c1 (centres undefined)	-	-	-	-
O=C(Nc1ccccc1C(=O)O)c1cccc(NC(=O)c2ccccc2Br)c1	-	-	-	-
O=S(=O)(O)c1ccc(O)c2cc(Nc3ccccc3)ccc12	-	10µM	?	-
COC(=O)c1ccc(COc2cccn3c(N(C)C(=O)CCC4CCCC4)c(C)nc23)cc1	-	-	?	-
CC1=NN(c2ccccc2)C(=O)/C1=C\c1c(C)[nH]n(-c2ccccc2)c1=O	-	-	-	-
C=CCNC(=O)c1cccc2c1C(=O)c1ccc(N3CCCC3)cc1S2(=O)=O	-	-	-	-
CCOC(=O)Cc1csc(NS(=O)(=O)c2ccccc2)n1	-	-	-	-
